Screens from PubChem.
A selection: hits, their analogues and other compounds. The true share with any hit is near 3.2%.
ERK AVP inh = blocks ERK signaling stimulated by vasopressin; HEK293-V1b, vasopressin-stimulated pERK AlphaScreen; Potency, µM (top dose mostly 57.5 µM), inactives show at the highest dose activity, negative = inhibition, usual class: inhibitors; actives 0.99% (n = 72,000); AID 995; also: potency is read from the fitted curve at half-maximal effect; % is scaled to controls: 0 for no effect and ±100 for the full control effect; nearly all actives have a fitted effect of over 55% in size
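Overnight-seeded V1b-HEK293 cells in 1% FBS got compound, then vasopressin (25 nM final, 5 min, 37C), then lysis buffer. AlphaScreen detection of phospho-ERK; activity normalized to basal and full-stimulation controls.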
p53ts 39C tox = kills p53ts cells at the nonpermissive temperature. H1299-p53A138V viability at 39C, ATP luminescence, 24 h. Potency, µM (series often up to 46.1 µM), for the others: at the highest dose activity change, negative = cell killing, most hits filed as cytotoxic. actives 1.5% (n = 130,000); also: potency is read from the fitted curve at half-maximal effect; % is scaled to controls: 0 for no effect and ±100 for the full control effect; nearly all actives have a fitted effect of over 55% in size
DNA Pol III inh = inhibitors of bacterial DNA polymerase III holoenzyme | reconstituted DNA polymerase III holoenzyme replication, biochemical | Potency, µM (doses to about 57.1 µM), inactives show at the highest dose activity change, negative = inhibition | actives 0.25% (n = 71,000) | AID 603; also: potency is read from the fitted curve at half-maximal effect; % is scaled to controls: 0 for no effect and ±100 for the full control effect
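Reconstituted *E. coli* holoenzyme (0.35 nM Pol III, 1 nM beta, 154 nM SSB, 2 nM primase) was preincubated with compound for 15 min at RT. Synthesis on 1.4 nM ssM13Gori ran 35 min, then was stopped with PicoGreen/EDTA and read as dsDNA fluorescence.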
p53ts 32C kill = p53ts cell cytotoxicity, permissive temperature; AID 924; H1299-p53A138V at 32C, ATP luminescence viability, 24 h; actives 0.93% (n = 130,000); Potency, µM (doses to about 46.1 µM), inactives show at the highest dose activity change, negative = cytotoxicity, actives largely listed as cytotoxic;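 also: potency is read from the fitted curve at half-maximal effect; 0% = DMSO and -100% = full killing by reference compound; nearly all actives have a fitted effect of over 55% in size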
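H1299-p53 A138V cells (temperature-sensitive p53) exposed 24 h to up to 46 uM compound at 32C, where p53 is wild-type in conformation. Viability read as ATP luminescence and normalised to DMSO and 100 uM tamoxifen. AC50 fitted with the Hill equation.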
Tau filament bind = tau filament binding; P10636; recombinant tau filaments, thioflavin S fluorescence, 15 h; filaments grown with octadecylsulfate alongside compound; Potency, µM (doses to about 57.1 µM), without a hit: at the top dose activity change, negative = inhibition; actives 2% (n = 71,000); AID 596;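 also: potency is read from the fitted curve at half-maximal effect; % is scaled to controls: 0 for no effect and ±100 for the full control effect; actives lower thioflavin S fluorescence by blocking filaments or displacing dye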
Target sequence (P10636 whole entry, looked up): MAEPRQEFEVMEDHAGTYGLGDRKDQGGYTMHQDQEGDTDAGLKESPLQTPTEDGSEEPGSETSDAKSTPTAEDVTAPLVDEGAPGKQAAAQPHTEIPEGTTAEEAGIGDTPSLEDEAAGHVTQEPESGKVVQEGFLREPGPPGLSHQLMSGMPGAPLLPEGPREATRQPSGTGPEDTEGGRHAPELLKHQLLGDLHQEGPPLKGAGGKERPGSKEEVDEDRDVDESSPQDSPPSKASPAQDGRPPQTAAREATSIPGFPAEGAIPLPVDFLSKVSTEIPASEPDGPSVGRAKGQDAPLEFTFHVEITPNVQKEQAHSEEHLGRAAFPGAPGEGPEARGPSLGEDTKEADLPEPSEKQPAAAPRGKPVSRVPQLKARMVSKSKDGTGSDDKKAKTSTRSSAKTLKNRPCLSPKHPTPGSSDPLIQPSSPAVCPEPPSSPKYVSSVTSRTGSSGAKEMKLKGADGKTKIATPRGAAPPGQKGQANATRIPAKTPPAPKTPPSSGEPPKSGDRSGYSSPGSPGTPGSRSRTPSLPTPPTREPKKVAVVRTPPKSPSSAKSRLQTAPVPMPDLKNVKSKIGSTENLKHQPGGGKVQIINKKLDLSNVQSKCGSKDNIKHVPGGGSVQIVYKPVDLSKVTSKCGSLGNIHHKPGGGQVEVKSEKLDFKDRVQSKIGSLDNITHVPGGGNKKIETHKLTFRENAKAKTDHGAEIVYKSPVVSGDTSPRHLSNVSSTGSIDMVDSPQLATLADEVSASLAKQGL
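Quantitative HTS: thioflavine S signal from ODS-induced tau filaments, excited at 450 nm, emission 510 nm. Conditions: 1 uM tau, 30 uM ODS, 15 h at 37 C, pH 7.4.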
TsaE inh = YjeE (TsaE) inhibition, E. coli. P0AF67. purified YjeE enzyme, qHTS inhibition assay. Potency, µM. actives 0.05% (n = 71,000)
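Fluorescence polarization of a BODIPY Texas Red–ADP probe (2 uM) bound to purified YjeE (10 uM) was read after 15 min room-temperature incubation with compounds. Loss of polarization marks inhibitors; ADP serves as titrated control.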
Starred values were filed as active, the others as inactive; i = inactive; ? = inconclusive; · = not tested or not shown; ! = not active in a repeat; [ ] = dose if it differs, or a comment. Calls follow the shape of the dose curve; as a rule, active = well fitted curve in the direction sought with a large enough effect; inconclusive = small, poorly fitted or top-dose-only effect, or another doubt; inactive = no such curve, though single readings can be large; an effect the other way counts as inactive or inconclusive.

SMILES | ERK AVP inh | p53ts 39C tox | DNA Pol III inh | p53ts 32C kill | Tau filament bind | TsaE inh
CC(C)C[C@H]1C(=O)N2CCC[C@@H]2[C@]2(O)O[C@](NC(=O)[C@H]3C=C4c5cccc6[nH]cc(c56)C[C@H]4N(C)C3)(C(C)C)C(=O)N12 | · | · | 9% | · | i | i
O=C(CCCN1CCC2(CC1)C(=O)N(CCc1ccc(N=C=S)cc1)CN2c1ccccc1)c1ccc(F)cc1 | · | · | 5% | · | 374% | i
O=c1c(O)c(-c2ccc(O)c(O)c2)oc2cc(O)cc(O)c12 | ? | 33% | -16% | 33% | 32µM*! | i
Ic1ccccc1CN[C@@H]1C2CCN(CC2)[C@H]1C(c1ccccc1)c1ccccc1 | 17% | 20µM* | -2% | ? | 50% | i
OCCN1CCN(CCCN2c3ccccc3Sc3ccc(C(F)(F)F)cc32)CC1 | ? | 13µM*! | -4%[25.6 µM] | ? | -23%[25.6 µM] | i
CC(C)n1cc2c3c(cccc31)[C@@H]1C[C@H](C(=O)O[C@@H](C)[C@H](C)O)CN(C)[C@H]1C2 | ? | 0% | -3% | -13% | 9% | i
COc1cc2[nH]c(=O)n(CCCCCC(=O)N3CCN(c4cccc(C(F)(F)F)c4)CC3)c(=O)c2cc1OC | · | 13µM* | · | ? | · | ·
CC[C@H]1CN2CC[C@@H]1C[C@@H]2[C@H](O)c1ccnc2ccccc12 | · | · | -4% | · | 12% | i
CC(C)N[C@@H](C)Cc1ccc(I)cc1 | 20% | -2% | 3% | -2% | -7% | i
CN[C@H]1[C@H]2[C@H]3CCN2C[C@@H]1O3 | · | · | -4% | · | ? | i
COC(=O)Nc1cccc(OC(=O)Nc2cccc(C)c2)c1 | 32µM* | -15% | -3% | -13%[1.84 µM] | -6% | i
C[C@H](N)[C@H](O)c1ccc(O)c(O)c1 | -14%[25.7 µM] | 12%[20.6 µM] | 5µM* | -1%[20.6 µM] | 21%[25.6 µM] | i
C=CCN1C[C@H](C)N([C@H](c2ccc(C(=O)N(CC)CC)cc2)c2cccc(O)c2)C[C@H]1C | 2% | 1% | -4% | 3% | 40µM* | i
NC[C@H](O)c1cc(O)c(O)cc1F | -9% | 6% | 11% | -7% | -1% | i
Cc1c2ccncc2c(C)c2c1[nH]c1ccccc12 | 13% | 13µM* | 7.9µM* | 13µM* | i | i
O=CN1C[C@H]2C[C@@H](C1)c1cccc(=O)n1C2 | · | · | -2% | · | -20% | i
COC(=O)[C@H](N)CCCN=C(N)N[N+](=O)[O-] | 0% | 10% | -5% | -10% | -7% | i
C=CCN1C[C@H](C)N([C@@H](c2ccccc2)c2ccc(C(=O)N(CC)CC)cc2)C[C@H]1C | -6% | -5% | -2% | 1% | 11% | i
N[C@H](Cn1cc(I)c(=O)[nH]c1=O)C(=O)O | · | · | -7% | · | -2% | i
Cn1nc(-c2ccc(OCC(=O)N3CCN(Cc4ccccc4)CC3)cc2)c2ccccc2c1=O | 32µM* | -3% | -4% | -7% | 6% | i
O=C1C=CC(=O)c2c1ccc1c2ccc2ccccc21 | 13µM* | 11%[20.6 µM] | -11%[25.6 µM] | 10µM* | 4µM* | i
C[C@@H]1[C@H]2C=C[C@@H]1[C@@H](c1c3ccc(=O)c(O)c-3oc3c(O)c(O)ccc13)[C@@H]2C(=O)O | 7%[11.5 µM] | 2%[9.22 µM] | 0.13µM* | 6%[9.22 µM] | ? | i
CC(C)(C)c1cc(C=C(C#N)C#N)cc(C(C)(C)C)c1O | 25% | -23% | -3% | 10µM* | -4% | i
CC(CCc1ccccc1)NC(C)C(O)c1ccc(O)cc1 (stereo not drawn) | 12% | 5% | · | 4% | · | ·
O=C(Nc1ccc2oc(-c3cccnc3)nc2c1)c1ccc(-c2cccc(Cl)c2)o1 | · | 8% | · | 2% | · | ·
CCCCCCCC/C=C\CCCCCCCC(N)=O | 10% | 32µM* | -6% | -9% | 20% | i
O=C(CN1CCCCC1)c1cccc(Br)c1 | · | -7% | · | · | · | ·
COc1ccc(C[C@@H]2NC[C@H](O)[C@H]2OC(C)=O)cc1 | · | · | -10% | · | ? | i
